# GPT2 inhibitor: inhibitors of human GPT2 alanine aminotransferase. Q8TD30. Recombinant GPT2, coupled pyruvate oxidase/HRP Amplex Red fluorescence. Potency, µM (doses to about 57.7 µM), inactives show at the highest dose activity change, negative = inhibition, actives largely listed as inhibitors. 100,000 compounds, 0.25% hits. AID 1671188; further: nearly all actives have a fitted effect of over 60% in size
#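 Recombinant GPT2 (10ng/uL) with 250uM a-KG and 2mM L-alanine, 30 min at room temperature, in HEPES pH 7.5 buffer. Pyruvate detected by pyruvate oxidase/HRP/Amplex Red fluorescence after 30 min in the dark; AOA (50uM) as positive control.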
# 3T3 cytotox: cytotoxic compounds in NIH 3T3 cells; 94,000 compounds, 4.3% hits; NIH 3T3 viability, CellTiter-Glo ATP luminescence, 48-72 h; AID 1345082; Potency, µM (top dose mostly 96.7 µM), for inactives: at the highest dose activity change, negative = cytotoxicity, hits mostly inhibitors; further: nearly all actives have a fitted effect of over 55% in size
#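 Cytotoxicity was measured by CellTiter-Glo ATP luminescence after 48 or 72 h compound exposure at 37 °C. Mouse NIH 3T3 fibroblasts were seeded at 400 cells/well and dosed by 23 nL pin transfer.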
# HEK293 tox: kills HEK 293 cells; HEK 293 viability, ATP luminescence (CellTiter-Glo), 48-72 h; Potency, µM (series often up to 115 µM), for inactives: at the top dose activity change, negative = cytotoxicity, most hits filed as inhibitors; 94,000 compounds, 6.6% hits; AID 1345083; further: nearly all actives have a fitted effect of over 60% in size
#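 HEK 293 cells at 250 cells/well were exposed to compounds by pintool transfer for 48 or 72 hr at 37 degree Celsius, 5% CO2. Viability was read as ATP-coupled luminescence with CellTiter-Glo after 10 min at room temperature.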
# FLuc inh: Photinus pyralis luciferase inhibition | P08659 | 76,000 compounds, 2.5% hits | purified P. pyralis luciferase, luminescence, biochemical | AID 1347043 | Potency, µM (top dose mostly 115 µM), most hits filed as inhibitors; further: nearly all actives have a fitted effect of over 65% in size
#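 Purified 10nM P. pyralis luciferase with 10uM D-luciferin and 10uM ATP in 50mM Tris acetate pH 7.5, 10mM Mg acetate, 0.01% Tween-20, 0.05% BSA. qHTS titration; luminescence read by CCD imager.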
# hNpr1 antagonist: human Npr1 receptor antagonism; 76,000 compounds, 1.6% hits; P16066; HEK293 hNpr1 GloSensor cGMP, ANP-stimulated luminescence; Potency, µM (top dose mostly 46.3 µM), inactives show top-dose activity change, negative = inhibition, usual class: inhibitors; AID 1347048; calls by dose curve; further: nearly all actives have a fitted effect of over 60% in size
# Target sequence (P16066 whole entry, looked up): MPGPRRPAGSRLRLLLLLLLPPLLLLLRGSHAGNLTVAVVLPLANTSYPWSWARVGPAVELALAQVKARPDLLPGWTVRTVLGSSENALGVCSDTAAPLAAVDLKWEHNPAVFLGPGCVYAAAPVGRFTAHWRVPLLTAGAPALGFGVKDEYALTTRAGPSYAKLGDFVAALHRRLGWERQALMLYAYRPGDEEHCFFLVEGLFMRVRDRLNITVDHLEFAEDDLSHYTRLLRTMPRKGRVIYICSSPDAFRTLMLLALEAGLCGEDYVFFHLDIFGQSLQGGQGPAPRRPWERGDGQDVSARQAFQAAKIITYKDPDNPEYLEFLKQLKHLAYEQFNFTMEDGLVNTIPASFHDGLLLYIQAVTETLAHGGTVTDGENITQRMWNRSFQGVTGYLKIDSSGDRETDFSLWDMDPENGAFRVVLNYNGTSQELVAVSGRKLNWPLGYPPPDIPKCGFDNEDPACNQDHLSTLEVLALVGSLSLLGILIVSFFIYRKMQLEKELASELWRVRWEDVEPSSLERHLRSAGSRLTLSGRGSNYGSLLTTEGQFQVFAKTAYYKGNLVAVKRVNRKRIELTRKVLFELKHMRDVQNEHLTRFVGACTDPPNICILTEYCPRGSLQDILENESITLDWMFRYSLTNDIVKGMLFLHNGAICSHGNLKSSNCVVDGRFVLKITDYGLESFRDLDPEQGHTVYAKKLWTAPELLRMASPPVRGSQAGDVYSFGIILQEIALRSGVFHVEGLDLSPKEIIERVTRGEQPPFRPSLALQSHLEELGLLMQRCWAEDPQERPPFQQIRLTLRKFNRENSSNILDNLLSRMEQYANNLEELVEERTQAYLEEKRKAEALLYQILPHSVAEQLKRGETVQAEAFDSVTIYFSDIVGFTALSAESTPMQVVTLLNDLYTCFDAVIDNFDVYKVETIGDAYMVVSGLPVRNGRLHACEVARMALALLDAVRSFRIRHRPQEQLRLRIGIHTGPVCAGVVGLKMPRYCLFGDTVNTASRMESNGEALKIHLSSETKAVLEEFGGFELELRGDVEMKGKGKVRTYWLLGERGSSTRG
#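 HEK293 cells stably expressing human Npr1 and cGMP GloSensor pGS-40F, loaded 2 h with 2% GloSensor reagent, given compound 30 min at room temperature. Luminescence read before and 20 min after 0.1 nM hNppA.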
# * = called active by the depositor; i = inactive; u = inconclusive; x = no result given; ! = repeats disagree; [ ] = another dose, or the depositor's remark. Only some compounds are listed: those with a hit (about 10% of all), similar ones and a draw of the others. Unless noted, the call rests on the fitted dose curve; in most records, active means well fitted curve in the direction sought with a large enough effect; inconclusive means small, poorly fitted or top-dose-only effect, or another doubt; inactive means no such curve, though single readings can be large; an effect the other way counts as inactive or inconclusive. On the % scale 0 is the no-effect control and ±100 the full control effect; potency means the concentration at half of the fitted maximal effect.
SMILES,GPT2 inhibitor,3T3 cytotox,HEK293 tox,FLuc inh,hNpr1 antagonist
O=C1COc2ccc(-c3ccncc3)nc2CN1Cc1ccc(C(F)(F)F)cc1,-9.5%[88.5 µM],u,79.4µM*,i,-6.8%[70.6 µM]
COCc1nc(CCNC(=O)CCc2nc(-c3cccc(C)c3)no2)no1,i,-10.9%,-1.5%,x,x
Cc1cc(Cn2cc3c4c(cccc42)[C@H](CC(C)C)N[C@H](C(=O)NCCN2CCOCC2)C3)no1,-19.7%,u,u,i,1.5%
Cn1ccnc1-c1ccc(N2CCCC(CO)(CCOc3ccccc3)C2)nn1 (configuration not stated),-5.1%,u,31.6µM*,i,u
CC(C)(C)C1CN(Cc2ccccc2)C(=O)c2cccnc2O1 (configuration not stated),x,-13.0%,u,x,x
O=C(Nc1ccccc1)N[C@H]1CO[C@H]2[C@@H]1OC[C@@H]2n1cc(CC2CCCCC2)nn1,i,u,-32.5%[172 µM],i,-0.2%[70.6 µM]
CCc1nc2c(c(-c3ccc(Cl)cc3)n1)CN(Cc1ccc(F)cc1)CC2,i,22.4µM*,44.7µM*,i,1.2%
CN(Cc1ccccc1)c1ccc2nnc(-c3ccccn3)n2n1,1.0%[88.5 µM],44.7µM*,u,i,-6.3%[70.6 µM]
Cc1ccc(Nc2ccnc(N3CCCC3C(=O)N3CCN(Cc4ccccc4)CC3)n2)cc1 (configuration not stated),i,35.5µM*,14.1µM*,x,x
Cc1ccc2nc(C(C)NC(=O)c3cnc(-c4ccccn4)[nH]c3=O)[nH]c2c1 (configuration not stated),u,u,25.1µM*,i,-0.5%
Cc1nc2c(c(NCCc3cnn(-c4ccccc4)c3)n1)CCNCC2,-12.6%,u,u,i,5.2%
C[S+](=O)([O-])N1CCC(c2nnc3n2C(C(=O)NC2CCCCCC2)CC3)CC1 (configuration not stated),i,u,-0.7%,x,x
COc1cccc(CN2Cc3nc(-c4cc(Cl)ccc4OC)ccc3OCC2=O)c1,4.5%[88.5 µM],u,100µM*,i,-0.6%[70.6 µM]
O=C(NC1CC1)C1CCCCN1Cc1ccc(-c2cccs2)cc1 (configuration not stated),i,u,44.7µM*,x,x
O=C(NCc1ccc(F)cc1)C1CCN(C(=O)c2ccc(-c3cncnc3)cc2)CC1,3.5%,u,-15.4%,x,x
COCC(=O)NC[C@@H]1C=C(C)[C@H](Cc2nc3ccccc3[nH]2)C[C@H]1C(C)C,-0.6%[88.5 µM],u,u,i,-22.0%[70.6 µM]
Cc1ccc(CN2CCc3nc(C(=O)Nc4cccnc4)oc3CC2)o1,3.6%[88.5 µM],-21.1%[138 µM],u,u,-10.1%[70.6 µM]
Cc1cc(Cl)ccc1S(=O)(=O)N1CC(c2nc(-c3ccncc3)no2)C1,i,u,u,i,12.6µM*
Cn1cc(CN2CCOC[C@H]2c2ncc(-c3ccc(F)cc3F)[nH]2)c2ccccc21,-15.6%[88.5 µM],50.1µM*,50.1µM*,i,-27.0%[70.6 µM]
CN(C)C(=O)C1CCCN(Cc2cccc(-c3cccs3)c2)C1 (configuration not stated),i,u,100µM*,x,x
COc1cccc(-c2ccc(C(=O)N3CCC(NC(=O)C(C)(C)C)CC3)cc2)c1,-5.1%,39.8µM*,u,x,x
CC(C)c1nc2c(c(-c3ccc(Cl)cc3)n1)CN(C(=O)C(C)(C)C)CC2,i,u,39.8µM*,x,x
O=C(O)C1(Cc2ccccc2F)CCCN(c2ncccn2)C1 (configuration not stated),i,-13.9%,u,i,6.0%
O=C(c1cccc(O)c1)N1CC=C(c2cnc3cnc(-c4ccccc4)cn23)CC1,-4.0%[88.5 µM],u,100µM*,i,-20.5%[70.6 µM]
COC1C(=O)N(c2cccc(F)c2)C12CCN(C(=O)c1cc3ccccc3[nH]1)CC2 (configuration not stated),i,u,31.6µM*,u,-2.9%
SMILES,GPT2 inhibitor,3T3 cytotox,HEK293 tox,FLuc inh,hNpr1 antagonist
O=c1c2c(n(Cc3cccnc3)n1-c1ccccc1)CN(CC1CC1)CC2,i,28.2µM*,-21.2%[172 µM],i,-4.0%[70.6 µM]
NCc1ccc(-c2cccc(Cl)c2)cc1,-5.1%[88.5 µM],31.6µM*,44.7µM*,x,x
COCc1cc(CNc2nccc(-c3ccccn3)n2)[nH]n1,-6.6%,-14.3%,-10.4%,i,3.6%
O=C(NC[C@H]1O[C@H](Cc2cc(-c3ccc(F)cc3)on2)CC[C@@H]1O)c1ccc(F)cc1,u,u,u,39.8µM*,15.8µM*
COc1cccc(-c2noc(CC3CCN(C(=O)c4cc(OC)c(OC)c(OC)c4)CC3)n2)c1,-2.2%,u,44.7µM*,i,-18.4%
COc1ccc(-c2cn3c(n2)CO[C@@H](CNC(C)=O)C3)cc1,0.2%[88.5 µM],i,i,44.7µM*,0.8%[70.6 µM]
O=C(CCn1cncn1)N1CCOc2c(O)cc(-c3cccc(Cl)c3)cc2C1,i,u,u,i,6.7%
CC(=O)N1CCCC1C(=O)Nc1ccc(-c2nc3ccccc3o2)cc1 (configuration not stated),i,-7.6%,u,15.8µM*,0.5%
CO[C@H]1C(=O)N(C(C)C)[C@H]1C1CCN(C(=O)NCc2ccc(C)cc2)CC1,i,-7.0%,-15.0%,x,x
CC(=O)N1CCCN(C(=O)[C@@H]2Cc3cn(C)c4cccc(c34)[C@H](CC(C)C)N2)CC1,-10.0%[88.5 µM],0.8%[138 µM],-2.0%[172 µM],i,0.8%[70.6 µM]
COCCN(C)C(=O)c1ccc2c(c1)NC(C)(COc1cccnc1)CO2 (configuration not stated),-3.6%[88.5 µM],u,u,i,u
CC(C)(C)c1ccc(-c2cc(C[C@H]3CNCC[C@H]3CC(=O)N3CCC(Cc4ccccc4)CC3)no2)cc1,i,-5.1%,-9.0%,i,4.1%
Cc1cnc(CCNC(=O)Nc2ccc3c(c2)OCCO3)n1C1CCC1,i,u,u,i,-22.0%
COc1ccc(CC2CCOC3(CCN(C(=O)c4ccc(C)s4)CC3)C2)cc1 (configuration not stated),i,u,u,x,x
Cc1c(-c2ccccc2F)[nH]c2ccc(CNC(=O)CCc3cnccn3)cc12,u,u,u,u,-3.7%
Cc1ccsc1C(=O)N1CCC[C@H](n2c(=O)n(CC3CC3)c3cccnc32)C1,i,u,25.1µM*,i,-23.2%
O=C(C1CCCC1)N1CC2(CCN(CC3CCCCC3)C2)Cc2ccccc21 (configuration not stated),i,31.6µM*,u,x,x
CCCc1nnc(C[C@@H]2C[C@@H](C(C)C)[C@H](CN3CCN(c4ncccn4)CC3)C=C2C)o1,i,u,39.8µM*,i,2.5%
